# In the supplement of paper PMC13392028:
# Tested on: PvIESI-1 RRM domain (Plasmodium vivax PVP01_0939900 aa 896-1203, GST fusion)
# Assay: RBNS R-value (6-mer enrichment in protein-bound RNA vs input library) (ratio); higher = stronger binding preference; the methods of the paper give 50 / 100 / 500 nM protein instead
# How it was run: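 Values come from one replicate, scored over 6-mers. The R-value expresses enrichment of each motif in bound RNA over the input library, from the Burge lab pipeline. Bound RNA was obtained by incubating purified, E. coli-expressed GST-tagged RNA-recognition-motif regions of orthologues from three Plasmodium species with a random 40-mer in vitro transcribed RNA library at room temperature, capturing on glutathione magnetic agarose beads, and reverse transcribing it with the input for MiSeq sequencing.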
Sequence,RBNS R-value (protein concentration: 250 nM),RBNS R-value (protein concentration: 500 nM),RBNS R-value (protein concentration: 1000 nM)
UGAUAA,2.82,3.29,3.43
CCUUGA,1.7,1.88,1.91
GUUGAU,2.7,2.98,2.73
GAUGGC,2.5,2.55,2.36
GAUGAG,2.33,2.49,2.4
CGAUGA,2.37,2.7,2.6
AUGAUU,4.49,4.79,4.59
UGAUAU,2.45,2.79,2.9
GACACC,1.46,1.66,1.69
UGAUUU,4.88,5,4.69
GUGAUA,2.04,2.34,2.47
GAUGUG,2.3,2.53,2.31
GAUUUC,2.32,2.49,2.38
ACUGAU,2.99,3.2,3.11
CUUGAU,3.23,3.65,3.49
GAUUGA,2.27,2.42,2.29
UUUGAU,3.94,4.25,3.98
CUGAUA,2.42,2.81,2.81
GAUGAA,2.73,2.89,2.83
CUGAUG,4.09,4.34,4.04
GAUUGC,2.21,2.33,2.1
GAUUUU,2.5,2.64,2.47
